Source: PubChem BioAssay AID651820 (National Center for Advancing Translational Sciences (NCATS), 2012)
Hit rate of the full screen: of about 340,000 compounds, about 12,000 (3.5%) were called active. Roughly 18% stayed inconclusive and do not appear here. The sample holds actives, similar compounds and a random draw of the others, so the mix is not that of the screen. Calls come from the whole dose curve; as a rule, active = well fitted inhibition curve with a large enough effect; inconclusive = small, poorly fitted or top-dose-only effect, or another doubt; inactive = no such curve, though single readings can be large or run the other way.

test: qHTS Assay for Inhibitors of Hepatitis C Virus (HCV); conditions: Huh7.5.1 HCVcc-Cre infection, luciferase reporter, 44 h; series mostly up to 41.8 µM; activity change, negative = inhibition: at the top concentration
Procedure, shortened: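 Infectious HCVcc-Cre (~0.5 moi) was added to cells just after compound, with cells seeded 4 h earlier at 1,000 per well. Luciferase activity after 44 h culture reported infection; substrate was incubated 15 min at room temperature before reading.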
% is set by controls: 0 for no effect and ±100 for the full control effect; potency is the fitted concentration of half-maximal effect.

SMILES | activity change, negative = inhibition | Potency
Cc1cc(Nc2ccccc2)n(CCC#N)n1 | 4.32% (inactive) | –
CCCCCCC(=O)Nc1nc(C)c(-c2csc(Nc3cc(Cl)ccc3OC)n2)s1 | -20.7% (inactive) | –
O=c1[nH]c(CSc2ncc(-c3ccc(F)cc3)n2Cc2ccco2)nc2ccccc12 | – | 25.1 µM (active)
CC(C)C[C@H]1CN([C@@H](CC(C)C)CN2CCC[C@@H]2CN2C(=O)C(=O)NC[C@@H]2Cc2ccccc2)C(=O)C(=O)N1CCc1ccccc1 | -8.5% (inactive) | –
CCOC(=O)CNC(=O)N1c2ccccc2Sc2ccccc21 | -3% (inactive) | –
CCOc1ccc(C(=O)CCC(=O)NC2=NCCS2)cc1 | 5.16% (inactive) | –
CCN(CC)S(=O)(=O)c1ccc(N(C)Cc2ccc(C(F)(F)F)cc2)nc1 | – | 14.1 µM (active)
COc1ccc(C(=O)Nc2ccc(NC(=O)C(C)C)nc2)cc1 | -18.4% (inactive) | –
Cn1nnnc1SCC(=O)Nc1cccc(S(=O)(=O)N2CCCCC2)c1 | 8.59% (inactive) | –
CN(C)S(=O)(=O)c1cccc(NC(=O)COC(=O)/C=C/c2cccs2)c1 | 7.42% (inactive) | –
CCCOc1ccc(Cc2c(O)nc(SC)[nH]c2=O)cc1C | 15.9% (inactive) | –
Fc1ccc2[nH]c3c(N4CCN(Cc5ccc6c(c5)OCO6)CC4)ncnc3c2c1 | – | 2.51 µM (active)
CC(=O)c1ccc(S(=O)(=O)N2CCN(C(=O)/C=C/c3ccc4ccccc4n3)CC2)cc1 | -8.42% (inactive) | –
O=c1[nH]c(CCl)nc2cc(-c3ccc(Cl)cc3)sc12 | – | 6.31 µM (active)
Cc1c(C(=O)Nc2ccccn2)oc2ccc(Br)cc12 | -2.03% (inactive) | –
Cc1cc(/C=N/NC(=O)c2cccnc2)c(C)n1CC(C)C | 8.27% (inactive) | –
CCOc1ccc(C(C)NC(=O)CN2C(=O)NC3(CCCCC3)C2=O)cc1OCC (stereo not given) | -0.805% (inactive) | –
Cc1ccc(S(=O)(=O)Nc2nc(CN3CCOCC3)nc3sc(C)c(C)c23)cc1 | 14.3% (inactive) | –
COc1ccc(OC)c(S(=O)(=O)Nc2ccccc2F)c1 | 20.6% (inactive) | –
O=C(Nc1ccc(OC(F)(F)F)cc1)c1ccc2c(c1)no[n+]2[O-] | – | 31.6 µM (active)

SMILES | activity change, negative = inhibition | Potency
Cc1cc(NC(=O)CSC2=NS(=O)(=O)c3cc(Cl)ccc3N2)no1 | 1.9% (inactive) | –
CN(CCc1ccccc1)C(=O)c1cccc(NC(=O)Cc2cccc(NC(=O)C3CCCN(C(=O)CCc4ccccc4)C3)c2)c1 (stereo not given) | – | 0.794 µM (active)
CN(C(=O)c1cccc(NC(=O)Cc2cccc(NC(=O)C3CCCN(C(=O)C4CC4)C3)c2)c1)C1CCC1 (stereo not given) | -22.6% [at 8.37 µM] (inactive) | –
O=C1C2C3C=CC(C3)C2C(=O)N1c1ncc([N+](=O)[O-])s1 (stereo not given) | 0.319% (inactive) | –
COc1ccccc1/C=C/C1=NC(=C\N(C)C)/C(=O)O1 | – | 11.2 µM (active)
Cc1noc(C)c1COc1ccc(C(=O)NCCOc2ccccc2)cc1 | -6.84% (inactive) | –
Cc1n[nH]c(=O)c2c(NC(=O)CSc3cc(Cl)ccc3Cl)oc(C)c12 | 2.48% (inactive) | –
CC(C)(c1ccccc1)c1ccc(OCCN)cc1 | -16.6% (inactive) | –
CC(C)N(C(=O)CSc1nnc(NC2CC2)s1)c1ccccc1 | 10.8% (inactive) | –
CN1CCN(CCCCOc2cccc3ccccc23)CC1 | – | 10 µM (active)
COc1ccc(-c2cc(C(F)(F)F)nc(SCCC(=O)NCc3ccco3)n2)cc1 | -54.1% (inactive) | –
C#CCOCCOCCOCCNc1nc(N2CCOCC2)nc(N2CCN(C(=O)[C@H](Cc3ccc(O)cc3)n3cc(CCO)nn3)CC2)n1 | 17.4% (inactive) | –
CC(=O)CSc1nc(CCc2ccccc2)c(C#N)c(=O)[nH]1 | 8.11% (inactive) | –
CCOc1ccc(S(=O)(=O)N2CCN(C(=O)c3oc4ccccc4c3C)CC2)cc1 | -5.95% (inactive) | –
CCOC(=O)C1=C(C)N=C2c3ccccc3C(=O)C2C1c1ccc(Br)cc1 (stereo not given) | -21.8% (inactive) | –
Cn1c(=O)n(C)c2cc(S(=O)(=O)N3CCCc4ccccc43)ccc21 | -14.2% (inactive) | –
CCCN(CC(=O)Nc1ccccc1C)C(=O)c1ccc2[nH]c3c(c2c1)CC(C)CC3 (stereo not given) | -29.8% (inactive) | –
O=C(NCCCO)c1cc2c([nH]c3ccccc32)c(-c2ccc(F)cc2)n1 | – | 14.1 µM (active)
Cc1ccc(Cl)cc1N1CCN(C(=O)c2cccc3c(=O)c(C)c(-c4ccccc4)oc23)CC1 | – | 10 µM (active)
O=C1NC(=O)C(CCc2ccccc2)(c2ccccc2)N1 (stereo not given) | -0.263% (inactive) | –

SMILES | activity change, negative = inhibition | Potency
CCN(CC)c1ccc(C(=O)N/N=C/c2ccc(N3CCOCC3)cc2)cc1 | 1.15% (inactive) | –
Cc1ccc(Oc2cnn(-c3ccccc3)c(=O)c2Br)cc1 | 10.5% (inactive) | –
CSc1ncc(Cl)c(C(=O)Nc2cc(C)ccc2C)n1 | 12% (inactive) | –
COc1ccc(OCCCON2C(=O)c3ccccc3C2=O)cc1 | 5.92% (inactive) | –
CN(CC(=O)Nc1ccc(F)c(F)c1F)C(=O)Cn1cnc2c1c(=O)n(C)c(=O)n2C | 0.609% (inactive) | –
CC[C@]12c3[nH]c4ccc(Cl)cc4c3CCN1C(=O)[C@@H](CC(=O)NCCCOC)C[C@@H]2C(=O)N1CCN(C(=O)c2ccco2)CC1 | 12.8% (inactive) | –
CCOC(=O)C/C(C)=N\Nc1ccc([N+](=O)[O-])cc1[N+](=O)[O-] | -10.9% (inactive) | –
COc1cc(S(=O)(=O)N2CCN(C(=O)C3CC3)CC2)ccc1NC(C)=O | 10.1% (inactive) | –
CC(C)Cc1nnc(NC(=O)CCNC(=O)c2ccccc2Cl)s1 | 7.34% (inactive) | –
CON(C)S(=O)(=O)c1ccc2c(c1)NC(=O)C1CCCN21 (stereo not given) | – | 8.91 µM (active)
COc1ccc(/C=C/C(=O)OCC(=O)NC2CCCCCC2)cc1OC | -10.7% (inactive) | –
Cc1ccc(S(=O)(=O)N2[C@@H](c3cccc(Cl)c3)C(C(=O)O)=CC[C@H]2c2ccc(Cl)c(Cl)c2)cc1 | 22.6% (inactive) | –
CC(C)Cn1c(N)c(C(=O)COC(=O)C2CCCN2C(=O)c2cccs2)c(=O)n(C)c1=O (stereo not given) | 10.3% (inactive) | –
CN1C(C(=O)NCC2CC2)CC2Cn3c(nc4ccccc43)C21 (stereo not given) | 22.1% (inactive) | –
C#CCOCCOCCOCCNc1nc(N2CCN(C(=O)CCCCCCCCCCNC(=O)[C@H](CCCCN)n3cc(C)nn3)CC2)nc(N2CCN(C(=O)CCCCCCCCCCNC(=O)[C@H](CO)n3cc(CCCSC)nn3)CC2)n1 | 12.2% (inactive) | –
Cc1ccc(C2=CSC3=NS(=O)(=O)CCN23)cc1C | 2.87% (inactive) | –
CCN1CCN(c2nc(Nc3cc(OC)ccc3OC)nc(Nc3cc(OC)ccc3OC)n2)CC1 | -80% (inactive) | –
COc1ccccc1NC(=O)COC(=O)COc1ccccc1F | 1.95% (inactive) | –
CCCC(=O)NC(C)C(c1cccs1)N1CCN(c2ccccc2)CC1 (stereo not given) | -14.3% (inactive) | –
CC1(C)CC(=O)C=C(c2ccc(Cl)c(C(F)(F)F)c2)C1 | 9.91% (inactive) | –
